Only some compounds are listed: those with a hit (about 5.9% of all), similar ones and a draw of the others.
LANA-H2A inh = blocks KSHV LANA binding to histone H2A/H2B. inhibition, % (test concentration not listed). 320,000 tested, 0.6% active. AID 2629. cell-free LANA-H2A/H2B peptide, fluorescence polarization; in the data active means inhibition mostly above about 10%, no sharp cut-off; inactive means mostly below about 6.7%
rCAG binder = r(CAG) repeat RNA binding; TO-PRO-1 dye displacement fluorescence; inhibition, % at 3 µM; 370,000 tested, 1.3% active; AID 651821;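 active means inhibition above the plate cutoff, the mean of all test compounds on that plate plus 3 SD, cut at about 35% in these data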;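 further: 0% = DMSO alone and 100% = 100 µM mitoxantrone as full dye displacement; higher means more dye released from RNA so lower well fluorescence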
ALR inh = human ALR oxidase inhibition via reduced H2O2 | purified ALR, DTT oxidation, H2O2 HRP-luminol luminescence | inhibition, % (no concentration beside the values) | 290,000 tested, 3.8% active;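 active means mean replicate inhibition above about 79%, with every replicate also reaching it, limit read from the data; inconclusive means only one of the two criteria met; inactive means mean below limit and not every replicate reaching it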
PRMT1 inh = inhibitors of human PRMT1. Q99873. recombinant PRMT1, activity-based probe fluorescence polarization. inhibition, % at 2.79 µM. 370,000 tested, 1.3% active. AID 652257;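 active means inhibition above about 21% made by adding two undisclosed values, limit read from the data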
Rtt109 HAT inh = inhibitors of Candida albicans Rtt109/Vps75 histone acetyltransferase; 330,000 tested, 0.16% active; inhibition, % at 34.9 µM; purified Rtt109/Vps75, ThioGlo CoA-SH fluorescence, 4 h; Q5AAJ8;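 active means inhibition of at least 50% in every replicate; inconclusive means best replicate reaches 50% inhibition but some replicates fall short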
ABHD5 PLIN5 PPI = blocks binding of human ABHD5 to perilipin-5. Q00G26+Q8WTS1. Split G. princeps luciferase complementation, luminescence, 4 h. inhibition, % at 4 µM. 360,000 tested, 0.78% active. AID 602281;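 active means inhibition above the mean inhibition across every tested compound plus 3 SD, cut at about 22% in these data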;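 further: 0% = DMSO only wells and the 100% control is not disclosed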
ABHD5-PLIN5 conf = ABHD5-PLIN5 interaction inhibition, confirmed. shares compounds with ABHD5 PLIN5 PPI. inhibition, % at 4 µM. 2,200 tested, 67% active. biochemical ABHD5-PLIN5 interaction, luminescence; in the data active means inhibition above about 23%;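 further: 0% = DMSO vehicle wells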
HNF4 counter = HNF4 split-luciferase signal hit, counter-screen; HNF4 dimerization, luminescence, biochemical; AID 651674; inhibition, % at 4 µM; shares compounds with ABHD5 PLIN5 PPI; 2,200 tested, 77% active;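 active means mean inhibition across replicate wells exceeding the computed hit threshold, cut at about 13% in these data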;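 further: light from luciferase halves that rejoin when HNF4 fusion proteins dimerize; 0% = DMSO only wells and the 100% control is not given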
Numbers without * were called inactive; i = inactive; ? = inconclusive; . = no result given.

SMILES	LANA-H2A inh	rCAG binder	ALR inh	PRMT1 inh	Rtt109 HAT inh	ABHD5 PLIN5 PPI	ABHD5-PLIN5 conf	HNF4 counter
Cc1c([N+](=O)[O-])cc(N2C(=O)C=CC2=O)cc1[N+](=O)[O-]	.	.	.	.	-6	0	.	.
O=C(Cn1c(=O)n(Cc2ccco2)c(=O)c2c3c(sc21)CCCC3)Nc1ccccc1	-5	14	4	8	-4	53*	24*	10
COc1ccc(-c2cc(C(F)(F)F)nc(S(=O)(=O)CCCC(=O)Nc3cccnc3Cl)n2)cc1OC	.	2	.	5	-4	24*	33*	50*
CCOC(=O)C1=C(C)N(c2ccccc2)C(=O)/C1=C\c1ccc(O)c(OC)c1	-1	6	28	42*	21	26*	39*	49*
OC(c1ccc(-c2ccccc2)cc1)c1ncc(-c2ccccc2Cl)[nH]1 (stereo not drawn)	.	4	.	-2	.	-9	.	.
CCc1ccc2c(c1)/C(=C/C(=O)c1cccs1)C(=O)N2	-1	21	11	11	0	83*	90*	96*
COc1cc2c(cc1OC)C(C)N(CCc1ccc(Cl)cc1)CC2 (stereo not drawn)	6	-9	-5	1	.	24*	24*	0
Cc1cccc(OCCCC(=O)Nc2ccc(Br)cc2)c1	-1	4	-4	-2	3	-5	.	.
Cc1cc(C)nc(NCC(O)COc2ccccc2C)n1 (stereo not drawn)	1	-1	0	-3	9	5	.	.
O=C(O)C1CCC2CCCC21 (stereo not drawn)	.	.	.	.	.	10	.	.
Cc1ccc(NC2c3ncccc3C(=O)N2Cc2cccs2)cc1C (stereo not drawn)	-1	-2	50	3	-2	-3	.	.
O=C(NNc1nc(-c2ccccc2)cs1)c1ccccc1	-1	14	47	3	4	-31	.	.
CN(C)CCCN(C(=O)CCc1ccccc1)c1nc2ccc(Cl)cc2s1	0	2	-11	-3	6	39*	24*	1
CC(C)N1CCc2c(sc(NC(=O)CCS(=O)(=O)c3ccccc3)c2C(N)=O)C1	-3	-8	-3	-3	-6	0	.	.
CCc1ccc(/C=C/C(=O)c2ccc(S(=O)(=O)N(C)C)cc2)cc1	0	0	2	3	-3	41*	92*	83*
COCCn1c(-c2ccco2)nc2nc3ccccc3nc21	2	4	.	4	i	5	.	.
CCOC(=O)/C=C1\CN(C(C)c2ccccc2)S(=O)(=O)c2ccccc21 (stereo not drawn)	1	-3	.	-1	-1	59*	7	4
O=C1/C(=C/c2ccncc2)CCC/C1=C\c1ccncc1	.	-2	.	9	9	99*	104*	109*
NC(=O)Cn1c(=O)n(Cc2ccco2)c(=O)c2c3c(sc21)CCCCC3	-1	12	8	21*	?	62*	26*	41*
C=C(NC(=O)C(=C)NC(=O)c1csc(C2=NC3c4csc(n4)C4NC(=O)c5csc(n5)C(C(C)(O)C(C)O)NC(=O)C5CSC(=N5)/C(=C/C)NC(=O)C(C(C)O)NC(=O)c5csc(n5)C3(CC2)NC(=O)C(C)NC(=O)C(=C)NC(=O)C(=C)NC(=O)C(C(C)C)NC2C=Cc3c(C(C)O)cc(nc3C2O)C(=O)OC4C)n1)C(N)=O (stereo not drawn)	.	34	.	1	-4	28*	66*	10
O=C1CSC(c2ccc3c(c2)OCO3)N1c1ccc(Oc2ccccc2)cc1 (stereo not drawn)	-2	12	.	3	8	0	.	.
COC(=O)c1ccc2nc(-c3ccc(Cl)cc3)c(Cc3ccccc3OC)n2c1	.	31	.	2	.	-2	.	.
COc1cc(C2Oc3ccccc3C=C2[N+](=O)[O-])cc(OC)c1OC (stereo not drawn)	.	5	.	-7	.	40*	95*	94*
CCc1nc(OCc2ccco2)c2sc3nc4c(cc3c2n1)COC(C)(C)C4	-5	5	.	8	12	33*	47*	74*
CCCCOCCCNC(=O)C[C@@H]1C(=O)N2CCCC3=C2[C@@]1(C(=O)OCC)CCC3	.	-4	.	-3	.	.	.	.
SMILES	LANA-H2A inh	rCAG binder	ALR inh	PRMT1 inh	Rtt109 HAT inh	ABHD5 PLIN5 PPI	ABHD5-PLIN5 conf	HNF4 counter
COC(=O)c1cccc(S(=O)(=O)N(Cc2ccco2)Cc2cc3cc(OC)ccc3[nH]c2=O)c1	-3	3	-4	5	-8	42*	56*	66*
COC(=O)[C@]12C[C@H](CC(=O)N3CCC(c4ccccc4)CC3)C(=O)N(Cc3ccco3)C1=C[C@H](C(C)(C)C)O[C@@H]2C	.	3	.	3	.	.	.	.
O=C(O)CCC(=O)Nc1ccc(SSc2ccc(NC(=O)CCC(=O)O)cc2)cc1	-3	19	.	92*	-5	44*	47*	115*
CC1=C(C(=O)N(C(C)C)C(C)C)CC(CC(=O)NCC2CCCCC2)C(=O)N1Cc1ccc(C(C)(C)C)cc1 (stereo not drawn)	.	5	.	0	.	-4	.	.
CC(=O)C1=C(C)N(Cc2ccc(Br)cc2)C(=S)NC1c1cccc(Cl)c1 (stereo not drawn)	.	3	.	-2	.	.	.	.
COC(=O)c1ccc(NC(=S)Nc2ccccc2)cc1	-3	0	1	-3	1	-11	.	.
Cc1cc(C)c2sc(N(CCCN(C)C)C(=O)CN3C(=O)c4ccccc4C3=O)nc2c1	2	6	-9	-2	44	24*	14	4
O=C(NCc1ccco1)Nc1ccc2nsnc2c1	-6	6	-13	17	-4	38*	50*	82*
COc1cc(CNC(C)(C)CO)cc(Br)c1OCc1ccc(Cl)cc1	2	-1	-21	1	16	28*	13	0
CC(COc1cccc(OC(F)(F)F)c1)CN1CCC(C(O)(c2ccccc2)c2ccccc2)CC1 (stereo not drawn)	.	0	.	1	.	.	.	.
Cn1c(CN2CCCC2)nc2cc(NC(=O)c3ccc(Cl)cc3)ccc21	4	-3	-9	-4	-1	49*	6	-1
Cc1ccc(C(=O)Nc2nc3ccccc3c(=O)s2)cc1	-3	2	2	59*	7	29*	6	-10
COc1ccc(C)c2sc(N(CCCN(C)C)C(=O)c3ccc4c(c3)OCCO4)nc12	1	-2	0	-3	13	23*	17	8
CC(C)C[C@@H](CNCC(=O)[C@H](CC(C)C)NC(=O)c1[nH]cnc1C(=O)N[C@@H](C)CN)NC(=O)c1nc[nH]c1C(=O)N[C@@H](CC(=O)O)C(=O)O	.	4	.	2	-2	-1	.	.
Fc1ccc(-c2nc3c(Cl)cc(C(F)(F)F)cn3c2Cc2cccc(F)c2)cc1	.	6	.	-4	.	15	.	.
O=C(OCC#CCSc1nnc(-c2cccs2)o1)c1ccc(F)cc1	.	.	.	-1	.	.	.	.
O=C(/C=C/c1ccco1)c1cccc([N+](=O)[O-])c1	.	39*	.	20	1	29*	46*	30*
COc1cccc2sc(N(CCCN(C)C)C(=O)COc3ccc(Cl)cc3)nc12	-4	3	-9	1	-3	29*	23*	8

Screens deposited in PubChem BioAssay by several laboratories.
